Growth data for 13 compounds are collected here from PubChem BioAssay (NCI).

Some test systems named below: DU-145 prostate; K-562 leukemia; MALME-3M melanoma; MDA-MB-231 breast; RXF 393 renal; SF-268 CNS; SF-295 CNS; SF-539 CNS; UACC-257 melanoma; M14 melanoma.
What all share (experiment): NCI-60 one-dose screen, 48 h (100 = growth as untreated, 0 = no growth, -100 = all killed)
Settings in all cases: 10 µM unless noted

This is part of a sample that, as a whole, favours compounds with a hit. Of some 83,000 tested, about 20% had one in any assay.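 Plates (96-well) were seeded with cells, treated with compound at one concentration, and incubated for 48 hours before percent growth was determined.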 Unmarked numbers belong to inactive results. Calls of active or inactive are those of the source. How the source made its calls: active means growth percent below 10; inactive means the rest.

On to `OCCCCCNC1CCCCC1`, for which the growth with DU-145 prostate was 115%; in the assay on K-562 leukemia, 94%; with MALME-3M melanoma, 97.3%; with MDA-MB-231 breast, 114%; with RXF 393 renal, 104%; in the assay on SF-268 CNS, 113%. Further, the growth in the assay on SF-295 CNS was 110%; with SF-539 CNS, 98%; in the assay with UACC-257 melanoma, 99.5%; with M14 melanoma, 101%.

On to `O=[N+]([O-])c1cnc[nH]1`, for which the growth in the assay with DU-145 prostate is 116%; in the assay on K-562 leukemia, 123%; in the assay with MALME-3M melanoma, 112%; with MDA-MB-231 breast it was 101%; in the assay with RXF 393 renal it was 128%; with SF-268 CNS, 106%. Further, the growth in the assay with SF-295 CNS was 104%; in the assay on SF-539 CNS it was 110%; with UACC-257 melanoma, 103%; with M14 melanoma, 119%.

Take `O=C1NC(=O)C(=Cc2ccc(OCCCCC3CCCCC3)c(Cl)c2)C(=O)N1`: the growth was 106% in the assay on DU-145 prostate; 88.3% with K-562 leukemia; 110% with MALME-3M melanoma; 100% in the assay on MDA-MB-231 breast; 103% with RXF 393 renal; 99.7% in the assay with SF-268 CNS. Also, the growth was 94% with SF-295 CNS, 92.8% in the assay with SF-539 CNS, 107% with UACC-257 melanoma and 86.6% in the assay with M14 melanoma.

As to `COc1ccc(Nc2ccc([N+](=O)[O-])cc2[N+](=O)[O-])cc1CN(CCCl)CCCl`, the growth in the assay on DU-145 prostate was 35.8%; in the assay on K-562 leukemia, 24.4%; with MALME-3M melanoma, 55.1%; in the assay with MDA-MB-231 breast, 44.1%; with RXF 393 renal it was -1.08% (active); in the assay with SF-268 CNS, 24.9%. The growth is 37.6% in the assay on SF-295 CNS, 15.9% in the assay with SF-539 CNS, 62.9% in the assay with UACC-257 melanoma and 46.7% in the assay on M14 melanoma.

With `CC(=O)O[C@H]1CC[C@H]2[C@@H]3CC=C4c5nc(-c6ccccc6)sc5CC[C@]4(C)[C@H]3CC[C@]12C`, the growth with DU-145 prostate is 86.1%; with K-562 leukemia, 8.09% (active); with MALME-3M melanoma, 93.9%; in the assay on MDA-MB-231 breast it was 64.2%; in the assay with RXF 393 renal, 79.2%; in the assay on SF-268 CNS it was 78.9%. For the same compound, the growth in the assay on SF-295 CNS was -0.49% (active); in the assay with SF-539 CNS, 13.8%; in the assay with UACC-257 melanoma, 64.6%; in the assay with M14 melanoma, 61.5%.

With `CC(=O)Oc1ccccc1C(=O)NCCC[Se]C#N`, the growth with DU-145 prostate was -32.9% (active); with K-562 leukemia, 30.2%; in the assay with MALME-3M melanoma, -24.5% (active); in the assay on MDA-MB-231 breast it was -38.5% (active); with RXF 393 renal, -7.78% (active); in the assay on SF-268 CNS, -22.3% (active). In addition, the growth was -15.7% (active) in the assay on SF-295 CNS, -72.1% (active) in the assay with SF-539 CNS, 42.1% in the assay with UACC-257 melanoma and -13.1% (active) with M14 melanoma.

With `CCC(=O)Nc1ccc(Cl)c(Cl)c1`, the growth was 115% in the assay with DU-145 prostate; 97.6% in the assay with K-562 leukemia; 102% with MALME-3M melanoma; 92.2% in the assay on MDA-MB-231 breast; 101% with RXF 393 renal; 105% in the assay with SF-268 CNS. Besides, the growth with SF-295 CNS was 98.3%; in the assay with SF-539 CNS, 92.4%; in the assay with UACC-257 melanoma, 102%; in the assay with M14 melanoma it was 103%.

As for `C/C(=C\c1ccn(-c2ccc(N)cc2)n1)[C@@H]1C[C@@H]2O[C@]2(C)CCC[C@H](C)[C@H](O)[C@@H](C)C(=O)C(C)(C)[C@@H](O)CC(=O)O1`, the growth is -8.99% (active) with DU-145 prostate; 11.4% in the assay on K-562 leukemia; 36.7% with MALME-3M melanoma; 33.5% with MDA-MB-231 breast; -0.234% (active) in the assay with RXF 393 renal; 37.4% in the assay on SF-268 CNS. Also, the growth in the assay on SF-295 CNS is 18.6%; with SF-539 CNS, -2.33% (active); in the assay on UACC-257 melanoma, 59.5%; with M14 melanoma, -17% (active).

With `CC(=O)O[C@H](C[C@H](C(C)C)N(C)C(=O)[C@@H](NC(=O)[C@H]1CCCCN1C)C(C)(C)C)c1nc(C(=O)N[C@@H](Cc2ccccc2)C[C@H](C)C(=O)O)cs1`, the growth in the assay with DU-145 prostate was 0.642% (active); in the assay with K-562 leukemia, 5.51% (active); in the assay on MALME-3M melanoma it was 66.7%; with MDA-MB-231 breast it was 6.25% (active); with RXF 393 renal it was 39.5%; in the assay on SF-268 CNS, 24.1%. The growth with SF-295 CNS was -0.638% (active); with SF-539 CNS, -10.9% (active); in the assay on UACC-257 melanoma it was 47%; in the assay with M14 melanoma, 3.36% (active).

`C=CC1=C[C@@H]2[C@@H]3O[C@]4(CC[C@H](O4)[C@@H](C)C[C@@H](O)C3=O)C[C@H](O)C3=NCC[C@@]32CC1`: the growth with DU-145 prostate is -26.7% (active); in the assay on K-562 leukemia, 5.48% (active); in the assay with MALME-3M melanoma, -82.2% (active); in the assay on MDA-MB-231 breast it was -29.2% (active); with RXF 393 renal, -67.3% (active); in the assay on SF-268 CNS, -35.8% (active). The growth was -35.9% (active) in the assay on SF-295 CNS, -43.6% (active) with SF-539 CNS, -31.5% (active) in the assay with UACC-257 melanoma and -79% (active) in the assay on M14 melanoma.

In the case of `Nc1ccc(-c2nc3cc(F)ccc3[se]2)cc1F`, the growth in the assay on DU-145 prostate is 96.8%; in the assay on K-562 leukemia it was 93%; in the assay with MALME-3M melanoma, 102%; in the assay with MDA-MB-231 breast, 42.3%; in the assay with RXF 393 renal, 82.6%; with SF-268 CNS, 80.8%. Further, the growth in the assay on SF-295 CNS was 87.6%; in the assay with SF-539 CNS, 86.9%; with UACC-257 melanoma it was 98.1%; in the assay on M14 melanoma, 91.8%.

Regarding `CC(C)=CCC[C@H](C(=O)O)[C@@H]1CC[C@]2(C)C3=C(CC[C@@]12C)[C@@]1(C)CC[C@H](O)C(C)(C)[C@@H]1CC3`, the growth is 110% with DU-145 prostate; 70.4% in the assay on K-562 leukemia; 106% with MALME-3M melanoma; 103% in the assay on MDA-MB-231 breast; 104% with RXF 393 renal; 101% in the assay on SF-268 CNS. Besides, the growth in the assay with SF-295 CNS is 94.6%; in the assay on SF-539 CNS it was 93.2%; with UACC-257 melanoma, 88.9%; in the assay on M14 melanoma, 85.9%.

Take `NC(=O)c1c(Br)n(C2OC(CO)C(O)C2O)c2ncnc(N)c12` (stereo not given): the growth was 1.13% (active) in the assay on DU-145 prostate; 1.67% (active) with K-562 leukemia; 13.2% in the assay on MALME-3M melanoma; 50.6% with MDA-MB-231 breast; -16.4% (active) in the assay on RXF 393 renal; 20.1% with SF-268 CNS. The growth in the assay with SF-295 CNS is 38.9%; with SF-539 CNS, 13.7%; with UACC-257 melanoma, -0.624% (active); in the assay with M14 melanoma, 2.28% (active).
